Consider 40 molecules from PubChem BioAssay (EPA / NIEHS).

Activity calls are given as the source filed them. Rule for the calls: active = hit-call score of the fitted dose curve at least 0.9, where 1 is the maximum; inactive = score below 0.9.

Read-out in the experiment: ABC Transporter (ABCB11), ABCB11 (gene 8647)
Description: LTEA_HepaRG_ABCB11: Life Technologies and Expression Analysis (LTEA) Assay for ABC Transporter (ABCB11) using HepaRG (AID 2283463). As to conditions: mRNA level, 48 h; actives raise or lower the signal. As to the method: LTEA_HepaRG is a cell based, multiplexed-readout assay that uses HepaRG, a human liver cell line, with measurements taken at 48 hours after chemical dosing on a 96-well plate.LTEA_HepaRG_ABCB11 is one of 102 assay component(s) measured in the LTEA HepaRG cell culture assay. It is a marker of Steatosis/NR mediated transport.Data from the assay component LTEA_HepaRG_ABCB11 was analyzed into 1 endpoint. This assay endpoint, LTEA_HepaRG_ABCB11, was analyzed with bidirectional fitting relative to DMSO as the negative control and baseline of activity. Using a type of inducible reporter, measures of mRNA induction for gain or loss-of-signal activity can be used to understand regulation of transcription factor activity. To generalize the intended target to other relatable targets, this assay endpoint is annotated to the transporter intended target family, where the subfamily is ABC transporter.
A total of 1060 chemcials from the ToxCast library were tested in eight-point concentration-response experiments. Cell culture and cytotoxicity assays were conducted at Thermo Fisher Scientific's Custom Services facility (Madison, WI). A single lot of human HepaRG cells (Thermo Fisher Scientific, Frederick, MD) was used for the cell culture experiments. 96-well format collagen type I coated plates of human HepaRG cells were prepared using established methods. Briefly, cryopreserved HepaRG cells were thawed, plated at a density of approximately 100,000 cells/well in HepaRG Thaw, Plate, and General Purpose media (HPRG770, Thermo Fisher Scientific), and incubated for 48 hours. 0.5% DMSO was selected as vehicle control to balance the requisite need of DMSO in HepaRG cultures to maintain differentiation (for example, baseline metabolism, proportions of hepatocytes vs. cholangiocytes), while enabling further hepatic receptor pathway activation (for example, PXR and CAR) in response to chemical exposure. 48 hours after plating, the culture medium was replaced with HepaRG Serum-Free Incudtion Media. Cells were exposed to each test chemical in duplicate and maintained in CO2 incubators for another 48 hours. Chemical plates were thawed to room temperature and 200x concentrations of treatment groups were prepared. 8-point conentration-reponse curves were made with the highest exposure at 100 uM, followed by half-log dilutions, all in 0.5% DMSO. Each test plate contained variouse controls, induction positive controls (1mM phenobarbital), cytotoxicity positive controls ([…] aflatoxin B1), vehicle controls (0.5% DMSO), and total lysis controls (0.5% DMSO). Cell morphology images were taken using an Essen IncuCyte FLR automated microscope, with six 96-well plates imaged in about 24 minutes. Images were captured and exported and JPEG files. Spent culture media was transfered to black-well plates for the LDH assay, and remaining media was sorted at -80 C for later use. Cells were treated with RLT buffer and frozen until shipped for gene expression analysis. Total RNA was isolated from the cell suspension in 75 uL of Buffer RLT (Qiagen, Germantown, MD 20874) by Quintiles/Expression Analysis (Durham, NC) using a custom isolation procedure. Total RNA from each plate well was transferred to a preamplification plate. Fluidigm's 96.96 Dynamic ArrayTM (Fluidigm, Amsterdam, the Netherlands) technology was used for gene expression analyses by quantitative reverse transcription polymerase chain reaction (qRT-PCR, performed by Quintiles/Expression Analysis, Durham, NC)89. Standard TaqManTM Assays (Applied Biosystems/ThermoFisher Scientific, Foster City, CA) were used to assess the expression of 93 genes selected based on their selectivity and sensitivity to important hepatic receptors known to be modulated by environmental chemicals; importance in human hepatocyte functionality; and hepatotoxicity. […]
In the case of `CCCCCOC(=O)c1ccccc1C(=O)OCCCCC`, the molecule was classed as inactive. As for `ClC1=C(Cl)[C@]2(Cl)[C@H]3[C@H]([C@@H]4C=C[C@H]3C4)[C@@]1(Cl)C2(Cl)Cl`, the molecule was classed as inactive.

For the molecule `ClC1=C(Cl)C2(Cl)C3C(Cl)C=CC3C1(Cl)C2(Cl)Cl` (stereo not given), the AC50 (in general, the concentration at which the activity in the assay is half-maximal) is 41.6 µM (active). As for `Oc1ccccc1Cl`, the outcome was inactive. Take `O=[N+]([O-])c1ccc(Oc2ccc(Cl)cc2Cl)cc1`: the AC50 was 11.5 µM (active).

With `CC(C)COC(=O)c1ccccc1C(=O)OCC(C)C`, the molecule was called inactive. Still for that read-out and setting: the entry for `[O-][Cl+]O` is “inactive”. For `CNC(=O)Oc1cccc2c1OC(C)(C)C2`, the AC50 was 28.4 µM (active). The same measure, in the same setting: under `CS(=O)(=O)NC(=O)c1cc(Oc2ccc(C(F)(F)F)cc2Cl)ccc1[N+](=O)[O-]` stands 50 µM (active). As for `CCCCOC(=O)c1ccccc1C(=O)OCc1ccccc1`, the result was inactive.

For the molecule `O=P(OCCCl)(OCCCl)OCCCl`, the molecule was classed as inactive.

Take `Cc1ccc(N)cc1`: the molecule was called inactive.

Turning to `Cc1cc(N=Nc2ccccc2C)ccc1N`, the concentration at half-maximal activity (AC50) is 4.58 µM (active). On to `c1ccc2c(c1)-c1cccc3cccc-2c13`, for which the call was inactive. Regarding `Cc1ccc(N=C=O)cc1N=C=O`, the AC50 is 20.2 µM (active). Turning to `N#CC(Br)(Br)C(N)=O`, the outcome was inactive. `Clc1ccc(Cl)c(Cl)c1`: the AC50 is 50 µM (active). Consider `CCOc1cccc(C2(N3CCN(c4ccccc4)CC3)CCC(C)CC2)c1` (stereo not given), for which the call was inactive. On to `Nc1ccc(Cl)cc1N`, for which the AC50 is 19 µM (active). For the molecule `CCCSC(=O)N(CCC)CCC`, the outcome was inactive. `OCCCBr`: the result was inactive. Turning to `CC(C)(OOC(C)(C)c1ccccc1)c1ccccc1`, the molecule was called inactive. On the same count and under the same terms, under `Clc1ccccc1Cl` stands “inactive”; under `O=[N+]([O-])C(Br)(CO)CO`, “inactive”. Still for that read-out and setting: under `c1ccc(N=Nc2ccccc2)cc1` stands “inactive”. With `[Cl-].[Cl-].[Hg+2]`, the molecule was called inactive. As for `Clc1ccc(C(c2ccc(Cl)cc2)C(Cl)Cl)cc1`, the AC50 was 81.8 µM (active). Take `C=CCc1ccc2c(c1)OCO2`: the molecule was called inactive. Take `Nc1ccc(N=Nc2ccccc2)cc1`: the half-maximal activity concentration (AC50) was 13.8 µM (active).

`CCCCCCCCn1sccc1=O`: the AC50 was 72.1 µM (active). As to `O=C(O)C1C2CCC(O2)C1C(=O)O` (stereo not given), the AC50 is 77.9 µM (active). `OCCOCCO`: the result was inactive. Consider `CC(C)N(Cc1ccccc1)C(=O)C(C)(C)C`, for which the molecule was called inactive. As to `O=Cc1ccco1`, the call was inactive. In the case of `CCNS(=O)(=O)C(F)(F)C(F)(F)C(F)(F)C(F)(F)C(F)(F)C(F)(F)C(F)(F)C(F)(F)F`, the AC50 was 23.7 µM (active). For `c1ccc(C2CO2)cc1` (stereo not given), the outcome was inactive. The same measure, in the same setting: under `CCCCCCCCOC(=O)c1ccc(C(=O)OCCCCCCCC)c(C(=O)OCCCCCCCC)c1` stands “inactive”; under `OCCCl`, “inactive”. As for `COc1cc(C=O)cc2c1[C@H](COC(N)=O)[C@]1(OC(C)=O)ON2C[C@H]2[C@@H]1N2C(C)=O`, the AC50 is 0.38 µM (active). Turning to `CN(C)c1ccccc1`, the molecule was called inactive.
